According to PubChem BioAssay (NCI):
Where “and” joins values, the source holds several entries; their conditions need not be identical. Equal entries are not always repeated. Compounds without any hit were thinned out: in the full panel of roughly 83,000, 20% have a hit.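 48-hour exposure, single concentration, 96-well plates; percent growth endpoint where 0 means no net growth. Active: below 10.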 Values without a mark were called inactive. Calls of active or inactive are those of the source.

Test system: MDA-MB-468 breast
Assay: NCI-60 one-dose screen, 48 h (100 = growth as untreated, 0 = no growth, -100 = all killed)
Conditions: 10 µM unless noted

Structure (SMILES) | growth
NC(=O)c1cccc(-c2ccccc2N2CCCCC2)c1 | 94.2%
CC(=O)c1cnc2ccc(-c3cc(Cl)c(O)c(Cl)c3)nc2c1NC1CCC(CN(C)C)CC1 (centres undefined) | -62% [2.5 µM] (active)
COc1cccc(/C(C)=N/NC(=O)CSc2nc3ccccc3c(=O)n2CCc2ccc(S(N)(=O)=O)cc2)c1 | 35.3%
NCC(=O)NS(=O)(=O)OC[C@H]1O[C@@H](n2cnc3c(N)ncnc32)[C@H](O)[C@@H]1O | -34.3% (active)
CN(C)c1nc2c([nH]1)c(=O)n(C)c(=O)n2C | 101%
CN1CCN(Cc2ccc3c(NNC(=O)c4ccccc4)nc4cc(F)ccc4n23)CC1 | -12.5% (active)
O=C1c2ccc3c4c(ccc(c24)C(=O)N1CCCNCc1ccccc1Cl)C(=O)N(CCCNCc1ccccc1Cl)C3=O | -89% (active)
C[C@@H]1[C@H]2[C@H](C=C3[C@@H]4CC[C@H]5Cc6nc7c(nc6C[C@]5(C)[C@H]4C[C@@H](O)[C@@]32C)C[C@@H]2CC[C@H]3C4=C[C@@H]5O[C@@]6(CC[C@](C)(CO)O6)[C@@H](C)[C@@]5(O)[C@@]4(C)[C@H](O)C[C@@H]3[C@@]2(C)C7)O[C@]12CCC(C)(C)O2 | 11.8%
Cc1nc2c(ccc3ccccc32)s1 | 109%
N#Cc1cccc(NC(=O)c2cc(-c3ccc(F)cc3F)ccc2O)c1 | -4.46% (active) and -3.84% (active)
C=C(C)[C@@H]1CC[C@]2(C(N)=O)CC[C@]3(C)[C@H](CC[C@@H]4[C@@]5(C)CCCNC(C)(C)[C@@H]5CC[C@]43C)[C@@H]12 | 78.3%
Cc1c(Cl)cccc1NS(=O)(=O)c1ccccc1 | 93.2%
C=CCSc1n[nH]c(-c2cccs2)n1 | 95.6%
CCCCn1c(=O)[nH]c2c(c1=O)C(c1ccc(Cl)cc1)c1c([nH]c(=O)n(CCCC)c1=O)N2 | 108%
N#Cc1c(-c2ccc(Cl)cc2)n(O)c2ccccc12 | -3.01% (active)
C=CCN=C1NC(=O)/C(=C/c2cc(C(C)(C)C)c(O)c(C(C)(C)C)c2)S1 | 43.4%
CC(=O)O[C@]1(C)C[C@H](O)[C@]2(O)C=CO[C@H](O[C@@H]3O[C@H](CO)[C@@H](O)[C@H](O)[C@H]3O)[C@@H]21 | 96.8%
Cc1ccc(Nc2ncnc3c2c(C)nn3-c2ccc([N+](=O)[O-])cc2)cc1 | 84.2%
O=C(Nc1ccccc1)c1cc(Cl)ccc1O | 47.6%
Cc1ccc(-c2nnc(SCc3nc(N)nc(Nc4ccccc4F)n3)n2-c2ccccc2)cc1 | 86.5%

Structure (SMILES) | growth
CC(=O)Oc1cc2cnc3c4cc(OC(C)=O)c(OC(C)=O)cc4ccc3c2cc1OC(C)=O | -7.77% (active)
COCCN(C(=O)c1ccc(F)cc1F)c1c(N)n(Cc2ccccc2)c(=O)[nH]c1=O | 87.8%
C(=C\c1ccncc1)/c1ccncc1 | 92.6%
CCOC(=O)c1c2c(n3ccccc13)C(=O)c1ncccc1C2=O | 80.8%
O=C(/C=C/c1cccc(Cl)c1Cl)Nc1ncc(Cc2ccccc2Cl)s1 | 10.4%
Nc1cc(N)ncn1 | 101%
Cc1ccccc1CCO | 97.5%
COc1ccc(-c2nc(SC)nc(N3CCOCC3)c2C#N)cc1 | 101%
Cc1ccc(-c2csc(/N=C3\C(=O)Nc4ccccc43)n2)cc1 | -12.5% (active)
O=C(/C=C/c1ccc(F)cc1)c1ccc(O)cc1 | 83%
Cc1csc(Nc2nc(-c3cccc(Br)c3)nc(C(Cl)(Cl)Cl)n2)n1 | -29.8% (active)
CC(=O)Nc1cc(C)ccc1C | 76%
COc1cc(C(=O)c2cc(C(C)=O)c3cccc(C)n23)cc(OC)c1OC | 15.4%
CCOC(=O)c1sc2ncnc(Nc3ccc4c(cnn4C(=O)Nc4ccc(C)c(Cl)c4)c3)c2c1C | 95.1%
O=C(CSc1nnc(-c2cc(-c3ccc(Cl)cc3)nc3ccccc23)n1-c1ccccc1)Nc1ccc(Cl)cc1 | 110%
Cn1c2ccccc2c2c3c(c4c5cc(Br)ccc5n(C)c4c21)C(=O)N(O)C3=O | -0.278% (active)
CC(C)=NNc1ccc([N+](=O)[O-])cc1[N+](=O)[O-] | 96%
CCN1C(=O)N(CC)C2C1NN=c1s/c(=C3\C(=O)N(C(C)C)c4ccccc43)c(=O)n12 (centres undefined) | 16.5%
COc1ccc([C@H]2c3[nH]c4ccccc4c3C[C@@H]3C(=O)N(C4CCN(Cc5ccccc5)CC4)CC(=O)N23)c(OC)c1 | 63.4%
